SARS 3CLpro inh: SARS-CoV 3CLpro protease inhibition; recombinant SARS-CoV 3CLpro, quenched FRET peptide cleavage; inhibition, % at 6 µM; hit rate 0.14% among 290,000; in the data active = inhibition above about 12%
Mtb hypoxia inh: Mtb hypoxia fluorescent reporter inhibition; hit rate 0.1% among 300,000; fluorescence inhibition, % (concentration not given with the values); M. tuberculosis hypoxia-regulated fluorescent reporter, fluorescence; AID 1159583; in the data active = fluorescence inhibition mostly above about 23%, no sharp cut-off; inactive = mostly below about 17%
PrP UTR inh: inhibition of PrP 5' UTR reporter expression; AID 488862; cell-based PrP 5' UTR mRNA reporter, plate reader; hit rate 0.35% among 340,000; inhibition, % (test concentration not listed); in the data active = inhibition above about 52%; also: 0 = median of the neutral control wells
PrPC surface inh: cell surface PrPC inhibition, primary TR-FRET screen | P04156 | TR-FRET read-out | inhibition, % at 13.8 µM | hit rate 0.43% among 370,000; in the data active = inhibition above about 24%; also: 0% = median of the test wells and 100% = reference compound wells
MazF activator: activators of E. coli MazEF toxin-antitoxin RNase | AID 504720 | hit rate 0.32% among 350,000 | activation, % at 20 µM | FAM/BHQ RNA-DNA oligo cleavage fluorescence, 5 h | P0AE70; in the data active = activation above about 50%
Target sequence (P0AE70 whole entry, looked up): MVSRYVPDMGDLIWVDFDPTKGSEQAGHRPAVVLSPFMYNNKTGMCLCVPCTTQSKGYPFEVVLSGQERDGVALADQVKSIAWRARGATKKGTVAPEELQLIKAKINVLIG
DUSP3 inh: DUSP3 (human) phosphatase inhibition. inhibition, % at 13.3 µM. P51452. hit rate 0.52% among 290,000. recombinant VHR phosphatase, pNPP absorbance. AID 1654; in the data active = inhibition above about 50%
Target sequence (P51452 whole entry, looked up): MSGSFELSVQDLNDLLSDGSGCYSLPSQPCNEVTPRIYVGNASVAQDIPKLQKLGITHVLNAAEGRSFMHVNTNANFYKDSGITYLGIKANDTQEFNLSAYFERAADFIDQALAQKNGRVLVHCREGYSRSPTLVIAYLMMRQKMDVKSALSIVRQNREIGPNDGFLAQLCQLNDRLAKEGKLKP
PrP UTR cherry: prion 5' UTR mRNA inhibition, cherry-pick retest. shares compounds with PrP UTR inh. cell-based prion protein 5' UTR reporter, plate reader. inhibition, % at 2.5 µM. hit rate 48% among 1,100; in the data active = inhibition above about 54%; inconclusive = no clear call, values can overlap the other calls
An asterisk follows results filed as active; u = inconclusive; x = no result shown. The list is not random: actives were taken first. Their share in the collection is about 1.5%.

SMILES | SARS 3CLpro inh | Mtb hypoxia inh | PrP UTR inh | PrPC surface inh | MazF activator | DUSP3 inh | PrP UTR cherry
NC(=NOC(=O)Cc1ccc([N+](=O)[O-])cc1)c1ccccn1 | x | 12 | x | x | x | x | x
COCc1nnc(NS(=O)(=O)c2ccc(Br)cc2)s1 | 1 | 3 | -5 | 2 | -2 | -16 | x
COc1ccc(C2=CSC(/N=C/c3ccc(F)cc3)=NN2)cc1 | 3 | x | -28 | -5 | 1 | 11 | x
O=C(NN=Cc1cccs1)c1cc(-c2cccc3ccccc23)n[nH]1 | x | 10 | x | x | x | x | x
Cc1ccc(C(=O)Sc2cccccc2=O)cc1 | 9 | x | 57* | 7 | -16 | 5 | u
COc1cccc(C(=O)OCC(=O)NC2CCCc3ccccc32)c1O (stereo unspecified) | x | 3 | -16 | 3 | -6 | x | x
O=C(O)CC(NC(=O)C1c2ccccc2Oc2ccccc21)c1ccc(OC2CCCC2)cc1 (stereo unspecified) | 6 | 2 | -1 | 14 | -1 | 7 | x
CC(C)c1ccccc1NC(=S)N1CCN(S(=O)(=O)c2cccs2)CC1 | 5 | -1 | 87* | -3 | 14 | 18 | -7
Nc1ccc(-c2cc3ccccc3c(=O)o2)cc1 | x | 3 | 70* | -10 | 6 | x | 68*
COc1ccccc1C=NNC1=NCCCCC1 | x | 17 | x | x | x | x | x
O=C1C2C3C=CC(CC3)C2C(=O)N1c1ccccc1 (stereo unspecified) | 3 | 10 | -16 | -4 | 15 | -16 | x
COc1cc(NC(=O)COC(=O)C=Cc2c(C)nn(-c3ccc(F)cc3)c2Cl)cc(OC)c1 | x | 2 | x | x | x | x | x
Cc1ccc(-c2noc(CCC(=O)Nc3ccc4c(c3)OCO4)n2)cc1 | -2 | x | 60* | 11 | -7 | 39 | -15
CCC1=C(OC(=O)N(CC)CC)N2C(=O)OC(=NCC3CC3)[C@]2(Cc2ccccc2)C2C1=CCC1C(=O)N(CC)C(=O)C12 (stereo partly specified) | x | 4 | x | x | x | x | x
Cc1ccc(Nc2nc(-c3c(C)nc4ccccn34)cs2)cc1 | 5 | 7 | 59* | 39* | 8 | 24 | 83*
CC(=O)c1c(C)[nH]c(C(=O)Nc2nc(C)cs2)c1C | 0 | 17 | 65* | -1 | -3 | 14 | 44
COC(=O)c1cc(C(=O)N2CCN(c3cccc(Cl)c3)CC2)cc([N+](=O)[O-])c1 | 8 | 24 | 62* | -5 | 1 | 26 | 87*
CCN(CC)C1CCCCC1NS(=O)(=O)c1ccc(Cl)cc1 (stereo unspecified) | -2 | 8 | 80* | 9 | 6 | 28 | -8
CC(C)Nc1nnc(SCC(=O)c2c(N)n(Cc3ccccc3)c(=O)n(C)c2=O)s1 | 0 | x | 60* | -5 | -1 | 11 | -7
Cn1c(=O)c2c(nc(CN3CCN(c4ccccc4F)CC3)n2CCCc2ccccc2)n(C)c1=O | -6 | -10 | 83* | 0 | 5 | x | -3
COc1ccc(/C=N/NC(=O)c2[nH]c3ccc(Br)cc3c2-c2ccccc2)cc1 | 1 | x | 68* | 7 | 2 | -4 | 81*
C(=NN1CCN(Cc2ccccc2)CC1)c1cccs1 | x | 7 | x | x | x | x | x
Cc1ccc(S(=O)(=O)N2CCN(CC(=O)NN=Cc3ccccc3OCC(=O)O)CC2)cc1 | x | 7 | x | x | x | x | x
O=C1c2ccc(-c3nc4ccccc4o3)cc2C(=O)N1Cc1ccccc1 | -4 | x | -13 | -3 | 6 | x | x
COc1ccc(-c2noc(CCCC(=O)O)n2)cc1 | -2 | 10 | 56* | -6 | -3 | 24 | 29
SMILES | SARS 3CLpro inh | Mtb hypoxia inh | PrP UTR inh | PrPC surface inh | MazF activator | DUSP3 inh | PrP UTR cherry
CCOC(=O)c1ccc(CNC(=O)CCC(=O)O)cc1 | -6 | -5 | 67* | 1 | -4 | 46 | -2
CC1CN(C(C)CO)C(=O)c2cccc(NC(=O)C3CCCCC3)c2OC1CN(C)C(=O)Nc1ccccc1 (stereo unspecified) | x | 14 | x | x | x | x | x
CCN1CC2C3C(=O)N(C)C(=O)C3[C@](CC)(C1=O)N2C(=O)c1ccc(F)cc1 (stereo partly specified) | x | 0 | x | x | x | x | x
COCCCn1c(=NC(=O)c2ccccc2)c(C#N)cc2c(=O)n3cccc(C)c3nc21 | -2 | 16 | 66* | -16 | 11 | 45 | -17
Cc1ccc(N/C(N)=N/c2nc(CSc3ccc(C)cc3)cc(=O)[nH]2)cc1 | -1 | 9 | -16 | 2 | -12 | 25 | x
O=C(OCc1ccc([N+](=O)[O-])cc1)c1cc([N+](=O)[O-])ccc1N1CCOCC1 | x | 13 | -17 | -16 | 1 | x | x
Oc1ccc(CC2CNCCN2CCc2cccc3ccccc23)cc1 (stereo unspecified) | x | 9 | x | x | x | x | x
CC(=O)O[C@H]1C[C@@H]2OC3C=C(C)CCC3(C)[C@@]1(C)[C@@]21CO1 (stereo partly specified) | x | x | 72* | 88* | 5 | x | 59*
CCOc1ccc(-c2cnc3ccccc3n2)cc1 | 2 | 4 | 60* | -5 | -5 | 17 | u
COc1ccc(CNC(=O)c2ccccc2[N+](=O)[O-])cc1 | 2 | 9 | -19 | x | -2 | 20 | x
CC(=NNC(=O)CNC(=O)c1cccc(F)c1)c1ccc2c(c1)CCCC2 | x | 6 | x | x | x | x | x
Cn1cccc1/C=C(/C#N)c1ccc(F)cc1 | 0 | 8 | 80* | 0 | 1 | 4 | -20
CCN(C[C@H]1N[C@@](Cc2ccccc2)(C(=O)OC)[C@H]2C(=O)N(Cc3ccccc3)C(=O)[C@@H]12)S(=O)(=O)c1ccc(C(F)(F)F)cc1 | x | 3 | 86* | -2 | 0 | x | -13
CC1CCN(C(=O)/C(=C\c2cccs2)NC(=O)c2ccccc2)CC1 | 1 | 11 | 59* | -2 | 1 | 30 | -10
CC(=O)O[C@@H]1/C=C/[C@](C)(O)C[C@@H](C)C/C=C/[C@H]2[C@H](O)C(C)=C(C)[C@H]3[C@H](Cc4ccccc4)NC(=O)[C@@]123 | x | x | x | x | 4 | x | x
CC1CC2C(C(O)C[C@@]3(C)C2CC[C@]3(O)C(=O)CO)[C@@]2(C)C=CC(=O)C=C12 (stereo partly specified) | x | 3 | x | x | x | x | x
N/C(=N\OCc1ccc([N+](=O)[O-])cc1)c1ccccn1 | 3 | x | 85* | x | 7 | 9 | 80*
Cc1ccc(C(c2nnnn2CC2CCCO2)N2CCN(Cc3ccccc3)CC2)cc1 (stereo unspecified) | 2 | 4 | 67* | -12 | 11 | 13 | 2
Cc1oc(-c2ccccc2F)nc1CS(=O)(=O)CC(=O)NCCCN1CCN(C)CC1 | 1 | 1 | -11 | -2 | 9 | -12 | x
CC(C)(C)C(=O)NC(=S)NNC(=O)c1sc2ccccc2c1Cl | -1 | -11 | -18 | x | 0 | -26 | x
Cc1cc(NC(=O)CSc2nc(-c3ccco3)cc(C(F)(F)F)n2)no1 | 1 | 9 | 67* | 11 | -3 | 9 | 90*
CC[C@]12c3[nH]c4cc(-c5ccco5)ccc4c3CCN1C(=O)[C@@H](CC(=O)NC/C=C(\C)CCC=C(C)C)C[C@@H]2C(=O)N1CCN(C(=O)C2CC2)CC1 | x | -5 | -25 | -4 | -7 | x | x
O=c1c2ccccc2nc2c3ccccc3c(NCCN3CCOCC3)nn12 | -2 | -7 | x | 18 | x | 16 | x
Nc1ccc2c(c1)-c1ccc(F)cc1C2=O | x | x | 81* | -3 | 8 | x | -2
NC(=O)C1CC2(CC(c3cccc(NC(=O)C4CCC(=O)N4)c3)=NO2)CN1C(=O)c1ccc(Cl)cc1 (stereo unspecified) | x | 12 | x | x | x | x | x
